Here are results for 76 compounds from the supplement of paper PMC6135742.

Values joined by “and” are separate entries in the source; they are usually repeats but may differ in a detail not shown here. Equal entries are not always repeated. Structures can show the parent of a compound that is named as a salt. ± gives the standard deviation of the averaged measurements. Whole data set: some 2,600 compounds, median “total cell number (DAPI+ nuclei) relative to DMSO vehicle control” near -1.4, cut for the lowest 2% near -23. Many of the other results were omitted from the sample, so the lowest values are more common in it than they were.

This assay relates to jimpy (Plp1 jimpy) mouse iPSC-derived oligodendrocyte progenitor cells. The assay can be described thus: total cell number (DAPI+ nuclei) relative to DMSO vehicle control (SDs above negative control mean); higher = more surviving cells. Conditions: 10 µM; 3 days.
`CC(C)(CO)Cc1cc(C(C)(C)C)c(O)c(C(C)(C)C)c1`: the total cell number amounted to 1.01. Take `COC(=O)C1=C(C)NC(C)=C(C(=O)OC(C)(C)CN(C)CCC(c2ccccc2)c2ccccc2)C1c1cccc([N+](=O)[O-])c1` (stereo unspecified) [Lercanidipine hydrochloride hemihydrate]: the total cell number was -8.91.

`CC(C)(NS(=O)(=O)c1ccc(Oc2ccc(F)cc2)cc1)C(=O)NO`: the total cell number was -2.86. The compound `CC(N)(Cc1ccc(O)c(O)c1)C(=O)O` (racemic) [(±)-3-(3,4-dihydroxyphenyl)-2-methyl-DL-alanine] came in with a total cell number of -2.34.

Compound `N=C(N)SCCN` [2-(2-Aminoethyl)isothiourea dihydrobromide] displayed a total cell number of -2.29. Under `O=C(Nc1c[nH]nc1-c1nc2ccc(CN3CCOCC3)cc2[nH]1)NC1CC1` stands -22.6. In the case of `O=C(NC1CCOCC1)c1ccc(-c2cc(-c3c[nH]nc3-c3ccccn3)ccn2)cc1` it was -0.803; in that of `CCCCNc1ncc(-c2ccc(CN3CCOCC3)cn2)c(NC2CCC(O)CC2)n1` (stereo unspecified), -8.26. In the case of `O=C(O)Cn1nnc(-c2cc(N3CCC(Oc4cc(F)ccc4Br)CC3)no2)n1` it was 3.6; in that of `CC(C)N(CCCNC(=O)Nc1ccc(C(C)(C)C)cc1)C[C@H]1O[C@@H](n2cc(Br)c3c(N)ncnc32)[C@H](O)[C@@H]1O`, -7.77; in that of `CCS(=O)(=O)Nc1ccc2c(c1)/C(=C(/Nc1ccc(CN3CCCCC3)cc1)c1ccccc1)C(=O)N2` [Hesperadin], -17.7. As to `CN(C)Cc1cccc(N/C(=C2\C(=O)Nc3cc(C(N)=O)ccc32)c2ccccc2)c1`, the total cell number was -14.3. Under `COC(=O)c1ccc2c(c1)NC(=O)/C2=C(\Nc1ccc(N(C)C(=O)CN2CCN(C)CC2)cc1)c1ccccc1` [Nintedanib (BIBF 1120)] stands -23. With `C[C@@H]1O[C@@H](OC[C@H]2O[C@@H](Oc3c(-c4ccc(O)c(O)c4)oc4cc(O)cc(O)c4c3=O)[C@H](O)[C@@H](O)[C@@H]2O)[C@H](O)[C@H](O)[C@H]1O` [Rutin], the total cell number is -0.749.

With `CCCNS(=O)(=O)Nc1ncnc(OCCOc2ncc(Br)cn2)c1-c1ccc(Br)cc1` [Macitentan], the total cell number is -0.584. With `CC(C)[C@H](NC(=O)c1ccc2ccccc2n1)C(=O)N[C@@H](CC(=O)O)C(=O)COc1c(F)cccc1F`, the total cell number came to 15.6. Compound `CC(C)C[C@H](NC(=O)[C@@H](NC(=O)c1cccc(-c2ccccc2)n1)[C@@H](C)O)B(O)O` registered a total cell number of -22.6. Under `CC(C)C[C@H](NC(=O)[C@H](Cc1ccccc1)NC(=O)c1cnccn1)B(O)O` [Bortezomib (PS-341)] stands -20.2; under `C=CC(N)CCC(=O)O` (racemic) [(±)-gamma-Vinyl GABA], -0.562; under `COc1ccc(C2CC(=O)c3c(O)cc(OC4OC(COC5OC(C)C(O)C(O)C5O)C(O)C(O)C4O)cc3O2)cc1OC` (stereo unspecified) [Methyl-Hesperidin], -1.13. In turn, `NCC(O)c1ccc(O)c(O)c1` (racemic) [(±)-Norepinephrine (+)bitartrate] showed a total cell number of 0.169. Under `COc1cccc(C(=O)NCCN2CCN(c3ccc(Cl)cc3)CC2)c1` stands -2.1; under `Cc1nc(Nc2ncc(C(=O)Nc3c(C)cccc3Cl)s2)cc(N2CCN(CCO)CC2)n1` [Dasatinib], -22.6; under `CNC(=O)c1ccc2cc([C@@]3(O)CCn4cncc43)ccc2c1` [TAK-700 (Orteronel)], 0.9. On to `CC1(C)S[C@@H]2[C@H](NC(=O)C(C(=O)O)c3ccccc3)C(=O)N2[C@H]1C(=O)O` (stereo partly specified) [Carbenicillin disodium], for which the total cell number turned out to be 0.323.

Consider `Cc1nc(N)sc1-c1ccnc(Nc2ccc(N3CCOCC3)cc2)n1`, for which the total cell number is -22.6.

The compound `O=C(Nc1ccc(-c2ccnc(Nc3ccc(N4CCOCC4)cc3)n2)cc1)C1CCCN1` (stereo unspecified) registered a total cell number of -12.4. In the case of `N#CCNC(=O)c1ccc(-c2ccnc(Nc3ccc(N4CCOCC4)cc3)n2)cc1` it was -12.5; in that of `CC(C)OC(=O)C(C(=O)OC(C)C)=C1SC=CS1` [Malotilate], 7.42.

Take `COc1ccc(C2(CNC(=O)c3ccc(NC(=O)c4ccco4)cc3)CCOCC2)cc1`: the total cell number was -6.22. Consider `CCc1cccc(CC)c1NC(=O)N1Cc2[nH]nc(NC(=O)c3ccc(N4CCN(C)CC4)cc3)c2C1`, for which the total cell number was -17.5. With `CO[C@@H](C(=O)N1Cc2[nH]nc(NC(=O)c3ccc(N4CCN(C)CC4)cc3)c2C1)c1ccccc1`, the total cell number was -24.2. In turn, `Cc1cc2c(F)c(Oc3ncnn4cc(OC[C@@H](C)O)c(C)c34)ccc2[nH]1` showed a total cell number of -1.9. Under `Cc1cc2c(F)c(Oc3ncnn4cc(OC[C@@H](C)OC(=O)[C@H](C)N)c(C)c34)ccc2[nH]1` stands -4.11. As for `COc1cc2c(Oc3ccc4[nH]c(C)cc4c3F)ncnc2cc1OCCCN1CCCC1` [Cediranib (AZD2171)], the total cell number is -26.9. `CN(C)C(=O)[C@H](O)[C@H](Cc1ccccc1)NC(=O)c1cc2cc(Cl)ccc2[nH]1`: the total cell number worked out at 0.79 ± 0.2. In the case of `CCCC(CCC)C(=O)O[C@H]1C[C@H]2CC[C@@H](C1)[N+]2(C)C` [Anisotropine methyl bromide] it was 12.1. `COc1ccc(-c2nc(N3CCOCC3)c3sc(CN(C)c4ncc(C(=O)NO)cn4)cc3n2)cn1` displayed a total cell number of -10.4. In the case of `CS(=O)(=O)N1CCN(Cc2cc3nc(-c4cccc5[nH]ncc45)nc(N4CCOCC4)c3s2)CC1` it was -23.7; in that of `Cc1c(CN2CCN(C(=O)[C@H](C)O)CC2)sc2c(N3CCOCC3)nc(-c3cnc(N)nc3)nc12`, -11.4. In the case of `O=c1cc(-c2ccccc2)oc2cc(O)c(O)c(O)c12` [Baicalein] it was -6.52; in that of `CCCCOc1ccc(C(=O)Nc2ccc(F)cc2F)cc1`, 1.72; in that of `CCCCCCCCCCCC1=C(O)C(=O)C=C(O)C1=O` [Embelin], 1. In the case of `COc1cc(Nc2ncc3c(n2)-c2ccc(Cl)cc2C(c2c(F)cccc2OC)=NC3)ccc1C(=O)O` [Alisertib (MLN8237)] it was -12.8; in that of `Cc1ccc(-c2cc(C(F)(F)F)nn2-c2ccc(S(N)(=O)=O)cc2)cc1` [Celecoxib], 0.578 ± 0.53; in that of `NS(=O)(=O)c1ccc(-n2nc(C(F)(F)F)cc2-c2ccc(Cl)cc2)cc1`, 0.298. Compound `NCC(=O)Nc1ccc(-n2nc(C(F)(F)F)cc2-c2ccc3c(ccc4ccccc43)c2)cc1` displayed a total cell number of -26.5.

Compound `CCCCc1nc2cc(/C=C/C(=O)NO)ccc2n1CCN(CC)CC` [Pracinostat (SB939)] showed a total cell number of -12.2. As to `Cc1[nH]c(/C=C2\C(=O)Nc3ccccc32)c(C)c1CCC(=O)O` [TSU-68 (SU6668, Orantinib)], the total cell number was -0.233. Under `CCN(CC)CCNC(=O)c1c(C)[nH]c(/C=C2\C(=O)Nc3ccc(F)cc32)c1C` [Sunitinib Malate] stands -26.5; under `CCN(CC)CCNC(=O)c1c(C)[nH]c(/C=C2\C(=O)Nc3ccc(F)cc32)c1C` [Sunitinib malate], -11.2. In the case of `CCN(CC)CCNC(=O)c1cc(S(C)(=O)=O)ccc1OC` [Tiapride hydrochloride] it was -1.15; in that of `C[N+](C)(C)CC(O)CC(=O)[O-]` (racemic) [DL-Carnitine HCl], 2.24; in that of `CC(=O)C(C)=O` [2,3-Butanedione], -1.17. In the case of `CC[C@H]1OC(=O)C[C@@H](O)[C@H](C)[C@@H](O[C@@H]2O[C@H](C)[C@@H](O)[C@H](N(C)C)[C@H]2O)[C@@H](CCN2C[C@H](C)C[C@H](C)C2)C[C@@H](C)C(=O)/C=C/C(C)=C/[C@@H]1CO[C@@H]1O[C@H](C)[C@@H](O)[C@@H](OC)[C@H]1OC` [Tilmicosin] it was -3.95. As to `Cc1cc(C)c(/C=C2\C(=O)Nc3ccccc32)[nH]1`, the total cell number was -3.96. In the case of `COC1=CC(c2cc3ccccc3[nH]2)=N/C1=C\c1[nH]c(C)cc1C` [Obatoclax Mesylate (GX15-070)] it was -27.6; in that of `Cc1cc(C)c(/C=C2\C(=O)Nc3ccccc32)[nH]1` [Semaxanib (SU5416)], -1.49. In turn, `C[C@H](NC(=O)Cc1cc(F)cc(F)c1)C(=O)N[C@@H]1C(=O)N(C)c2ccccc2-c2ccccc21` came in with a total cell number of -6.63. `NS(=O)(=O)c1nn2cc(-c3ccccc3)nc2s1` returned a total cell number of -5.78.

Take `CCCCCCCC/C=C\CCCCCCCC(=O)NCc1ccc(O)c(OC)c1` [Olvanil]: the total cell number is -4.4. In the case of `C[C@@H](N)[C@H]1CC[C@H](C(=O)Nc2ccncc2)CC1`, the total cell number is -1.42 and -2.14. `Cc1cc(Nc2cc(N3CCN(C)CC3)nc(Sc3ccc(NC(=O)C4CC4)cc3)n2)n[nH]1` [VX-680 (Tozasertib, MK-0457)] came in with a total cell number of -24. In turn, `O=C(Nc1ccc2[nH]ncc2c1)C1CCC1` [Rhodblock 6] displayed a total cell number of -2.58. Under `Cc1cc(Nc2cc(N3CCN(C)CC3)nc(/C=C/c3ccccc3)n2)n[nH]1` stands -26.3; under `Fc1ccc(C(OCCCc2cnc[nH]2)c2ccc(F)cc2)cc1`, -1.91. For `CC(C)NCC(O)c1ccc(NS(C)(=O)=O)cc1` (racemic) [(±)-Sotalol hydrochloride], the total cell number is -1.64. Regarding `COCCNC(=O)COc1ccc(OCCNC[C@H](O)COc2ccccc2)cc1` [ZD 7114 hydrochloride], the total cell number is -0.987.

`CCCC(=O)O[C@]1(C(=O)COC(C)=O)CC[C@H]2[C@@H]3C[C@H](F)C4=CC(=O)C=C[C@]4(C)[C@@]3(F)[C@@H](O)C[C@@]21C` [Difluprednate] came in with a total cell number of 4.34.

Consider `COc1cc(N2CCN(C)CC2)ccc1Nc1nccc(-c2cn(C)c3cnccc23)n1`, for which the total cell number is -15.9. In the case of `O=C(O)Cc1ccc(O)c(O)c1` [3,4-Dihydroxyphenylacetic acid] it was -1.97; in that of `Nc1nc(Cl)nc2c1ncn2[C@H]1C[C@H](O)[C@@H](CO)O1` [Cladribine], -22.8. `Nc1nc(Cl)nc2c1ncn2[C@@H]1O[C@H](CO)[C@@H](O)[C@@H]1F` [Clofarabine] returned a total cell number of -21.2. In the case of `Nc1nc(Cl)nc2c1ncn2[C@@H]1O[C@H](CO)[C@@H](O)[C@H]1O` [2-Chloroadenosine] it was -3.18; in that of `c1cnc2cc3c(cc2n1)[C@@H]1CNC[C@H]3C1` [Varenicline Tartrate], 1.55; in that of `c1cnc2cc3c(cc2n1)[C@@H]1CNC[C@H]3C1` [Varenicline tartrate], -2.7.
